# Assay results taken from PubChem BioAssay AID2284356 (EPA ToxCast).
# Inconclusive results are not listed. Activity calls are given as the source filed them. Rule for the calls: active = hit-call score of the fitted dose curve at least 0.9, where 1 is the maximum; inconclusive = response in the unintended direction; inactive = score below 0.9.
# Target: zebrafish Estrogen Receptor (ER1), esr1 (gene 259252) (UniProt P57717)
# Assay: ATG_zfER1_EcoTox2: Attagene TRANS-FACTORIAL EcoTox-2 HepG2 Assay for zebrafish Estrogen Receptor (ER1)
# Experimental: ATG_EcoTox2 is a cell-based, multiplexed assay created by modifying the existing Attagene TRANS-FACTORIAL system to include a panel of nuclear receptors from some or all the following species: human (Homo sapiens), african clawed frog (Xenopus laevis), rainbow trout (Oncorhynchus mykiss), japanese medaka (Oryzias latipes), and zebrafish (Danio rerio). The ECOTOX2-FACTORIAL format uses HepG2, a human liver cell line, with measurements taken at 24 hours after chemical dosing in a 24-well plate. ATG_zfER1_EcoTox2 is one of 29 assay components calculated in the ATG_EcoTox2 assay. It is designed to make measurements of mRNA induction, a form of inducible reporter, as detected with fluorescence intensity signals by Reverse transcription polymerase chain reaction (RT-PCR) and Capillary electrophoresis technology.The assay endpoint ATG_zfER1_EcoTox2 was analyzed in the positive analysis fitting direction relative to DMSO as the negative control and baseline of activity. Using a type of inducible reporter, measures of mRNA for gain-of-signal activity can be used to understand the reporter gene at the transcription factor-level as they relate to the gene ER. Furthermore, this assay endpoint can be referred to as a primary readout, because this assay has produced multiple assay endpoints where this one serves a reporter gene function. […]
# zebrafish Estrogen Receptor (ER1), esr1 (gene 259252), sequence (P57717 whole entry, looked up): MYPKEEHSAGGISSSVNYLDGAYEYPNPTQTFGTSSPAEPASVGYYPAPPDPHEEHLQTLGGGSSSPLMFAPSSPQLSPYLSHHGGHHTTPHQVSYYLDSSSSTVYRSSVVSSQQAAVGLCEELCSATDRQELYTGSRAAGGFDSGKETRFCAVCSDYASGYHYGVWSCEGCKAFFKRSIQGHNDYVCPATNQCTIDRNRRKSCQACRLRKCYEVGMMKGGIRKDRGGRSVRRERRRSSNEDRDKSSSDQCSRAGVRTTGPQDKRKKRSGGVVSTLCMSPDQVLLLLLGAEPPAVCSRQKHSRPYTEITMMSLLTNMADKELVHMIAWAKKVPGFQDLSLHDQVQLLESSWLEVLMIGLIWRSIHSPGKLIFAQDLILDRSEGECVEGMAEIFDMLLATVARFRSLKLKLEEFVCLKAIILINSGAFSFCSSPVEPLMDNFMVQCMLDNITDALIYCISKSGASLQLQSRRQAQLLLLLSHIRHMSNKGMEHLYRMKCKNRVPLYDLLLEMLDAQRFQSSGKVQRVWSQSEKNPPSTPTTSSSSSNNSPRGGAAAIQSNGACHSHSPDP
smiles,measurement,value
O=S(=O)(O)C(F)(F)C(F)(F)C(F)(F)C(F)(F)C(F)(F)C(F)(F)F,outcome,inactive
